{"source": "paper PMC7862700", "about": "“An all-to-all approach to the identification of sequence-specific readers for epigenetic DNA modifications on cytosine”", "assay_in_all_cases": "DAPPL (digital affinity profiling via proximity ligation, sequencing); 10 mM Tris-HCl pH 7.5, 50 mM NaCl, 1 mM DTT, 4% glycerol, room temperature, 30 min; GST-TFs on glutathione beads, 16-mer random dsDNA library, 0.1% formaldehyde crosslink after washing; high values mean tight binding", "conditions_in_all_cases": "protein: recombinant; tags: N-terminal GST; dsDNA, one strand shown", "key": {"ELK1": {"target": "T1, ELK1 (Homo sapiens, UniProt P19419 1-428)", "T1 sequence": "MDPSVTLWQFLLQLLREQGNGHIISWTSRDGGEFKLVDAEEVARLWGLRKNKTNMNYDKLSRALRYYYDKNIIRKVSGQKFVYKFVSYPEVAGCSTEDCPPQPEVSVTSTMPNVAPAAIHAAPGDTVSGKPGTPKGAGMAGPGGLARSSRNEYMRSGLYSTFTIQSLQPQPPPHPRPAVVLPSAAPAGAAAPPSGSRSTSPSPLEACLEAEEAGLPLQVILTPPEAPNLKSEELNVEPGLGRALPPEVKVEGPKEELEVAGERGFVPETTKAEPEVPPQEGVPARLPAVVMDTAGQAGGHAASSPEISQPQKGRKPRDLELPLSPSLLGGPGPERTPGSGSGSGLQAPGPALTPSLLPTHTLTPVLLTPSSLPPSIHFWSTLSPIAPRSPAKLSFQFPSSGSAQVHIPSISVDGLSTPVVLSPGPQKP", "outline": "(§1)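 Beads coated with glutathione captured GST-fused human transcription factors that had been expressed in yeast, and the factors were then given DNA barcodes and pooled with a tag-only sample. The pools were incubated with 200 nmole of a random double-stranded 16-mer DNA library in Tris/NaCl/DTT/glycerol buffer for 30 min at room temperature, washed, crosslinked with 0.1% formaldehyde and proximity-ligated with BsaI/T4 ligase at 37 °C for 1 h. PCR amplification and Illumina NextSeq500 sequencing came last. Binding signal is each hexamer's read frequency for a factor divided by its frequency for the tag-only sample.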"}, "GABPA": {"target": "T2, GABPA (Homo sapiens, UniProt Q06546 1-454)", "T2 sequence": "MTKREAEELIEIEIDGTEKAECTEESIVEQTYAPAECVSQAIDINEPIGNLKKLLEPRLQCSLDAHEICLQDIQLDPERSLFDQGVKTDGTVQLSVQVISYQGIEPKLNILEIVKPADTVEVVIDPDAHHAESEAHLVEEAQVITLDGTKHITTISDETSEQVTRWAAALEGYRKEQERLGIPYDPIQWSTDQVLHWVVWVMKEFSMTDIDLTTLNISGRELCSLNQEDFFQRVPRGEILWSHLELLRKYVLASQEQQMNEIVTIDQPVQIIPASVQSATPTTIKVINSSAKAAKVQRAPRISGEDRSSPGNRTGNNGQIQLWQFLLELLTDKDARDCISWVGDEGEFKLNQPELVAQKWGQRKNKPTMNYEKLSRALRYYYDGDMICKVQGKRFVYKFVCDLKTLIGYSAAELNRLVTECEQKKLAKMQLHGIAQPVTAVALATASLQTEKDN", "outline": "as §1"}, "ERG": {"target": "T3, ERG (Homo sapiens, UniProt P11308 1-479)", "T3 sequence": "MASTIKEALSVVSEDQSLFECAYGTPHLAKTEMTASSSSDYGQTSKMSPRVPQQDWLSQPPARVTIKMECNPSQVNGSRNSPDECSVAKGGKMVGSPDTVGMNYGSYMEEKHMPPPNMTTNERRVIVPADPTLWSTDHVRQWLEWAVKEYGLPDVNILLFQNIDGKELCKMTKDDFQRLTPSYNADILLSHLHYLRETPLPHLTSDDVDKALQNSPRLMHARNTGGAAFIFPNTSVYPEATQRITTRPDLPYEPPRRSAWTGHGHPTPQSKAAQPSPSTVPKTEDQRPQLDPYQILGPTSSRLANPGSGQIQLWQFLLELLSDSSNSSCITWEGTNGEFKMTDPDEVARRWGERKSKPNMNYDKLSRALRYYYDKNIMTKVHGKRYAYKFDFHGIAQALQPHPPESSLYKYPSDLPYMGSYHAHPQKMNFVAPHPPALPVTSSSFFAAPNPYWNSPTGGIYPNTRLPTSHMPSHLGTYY", "outline": "as §1"}, "ELF1": {"target": "ELF1 (Homo sapiens, UniProt P32519 1-619)", "sequence (P32519 whole entry)": "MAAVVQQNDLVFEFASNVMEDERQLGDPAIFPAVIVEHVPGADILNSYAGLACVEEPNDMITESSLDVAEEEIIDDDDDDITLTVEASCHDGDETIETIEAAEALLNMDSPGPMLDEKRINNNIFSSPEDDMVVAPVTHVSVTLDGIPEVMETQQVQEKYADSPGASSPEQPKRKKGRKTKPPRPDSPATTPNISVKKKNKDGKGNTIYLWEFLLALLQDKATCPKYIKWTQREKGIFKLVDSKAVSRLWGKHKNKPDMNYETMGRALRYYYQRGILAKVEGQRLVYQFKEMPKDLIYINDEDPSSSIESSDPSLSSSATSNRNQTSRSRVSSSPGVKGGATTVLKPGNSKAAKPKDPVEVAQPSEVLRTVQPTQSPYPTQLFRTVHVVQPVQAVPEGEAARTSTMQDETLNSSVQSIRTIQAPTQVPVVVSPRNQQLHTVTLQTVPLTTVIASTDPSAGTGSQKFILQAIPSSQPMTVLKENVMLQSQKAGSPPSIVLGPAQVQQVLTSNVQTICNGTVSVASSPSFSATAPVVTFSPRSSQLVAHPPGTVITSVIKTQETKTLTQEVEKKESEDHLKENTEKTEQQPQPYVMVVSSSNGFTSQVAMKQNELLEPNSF", "outline": "as §1"}, "EHF": {"target": "T4, EHF (Homo sapiens, UniProt Q9NZC4 1-300)", "T4 sequence": "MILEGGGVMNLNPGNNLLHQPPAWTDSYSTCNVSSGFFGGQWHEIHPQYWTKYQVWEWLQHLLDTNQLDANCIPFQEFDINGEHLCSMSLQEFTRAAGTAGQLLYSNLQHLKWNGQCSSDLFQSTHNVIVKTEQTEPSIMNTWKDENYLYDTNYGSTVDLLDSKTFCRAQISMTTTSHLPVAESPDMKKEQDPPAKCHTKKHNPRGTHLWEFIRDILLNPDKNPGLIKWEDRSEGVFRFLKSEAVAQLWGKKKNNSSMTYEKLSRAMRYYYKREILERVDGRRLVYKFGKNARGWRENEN", "outline": "as §1"}, "SPIB": {"target": "SPIB (Homo sapiens, UniProt Q01892 1-262)", "sequence (Q01892 whole entry)": "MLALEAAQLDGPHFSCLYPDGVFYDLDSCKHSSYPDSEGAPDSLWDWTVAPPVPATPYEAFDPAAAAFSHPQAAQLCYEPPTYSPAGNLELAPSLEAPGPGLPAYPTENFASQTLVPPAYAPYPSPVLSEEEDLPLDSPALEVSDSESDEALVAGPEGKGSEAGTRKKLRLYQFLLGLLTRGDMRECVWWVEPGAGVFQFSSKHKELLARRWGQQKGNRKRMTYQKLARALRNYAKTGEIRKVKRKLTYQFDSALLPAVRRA", "outline": "as §1"}, "ELK3": {"target": "T5, ELK3 (Homo sapiens, UniProt P41970 1-407)", "T5 sequence": "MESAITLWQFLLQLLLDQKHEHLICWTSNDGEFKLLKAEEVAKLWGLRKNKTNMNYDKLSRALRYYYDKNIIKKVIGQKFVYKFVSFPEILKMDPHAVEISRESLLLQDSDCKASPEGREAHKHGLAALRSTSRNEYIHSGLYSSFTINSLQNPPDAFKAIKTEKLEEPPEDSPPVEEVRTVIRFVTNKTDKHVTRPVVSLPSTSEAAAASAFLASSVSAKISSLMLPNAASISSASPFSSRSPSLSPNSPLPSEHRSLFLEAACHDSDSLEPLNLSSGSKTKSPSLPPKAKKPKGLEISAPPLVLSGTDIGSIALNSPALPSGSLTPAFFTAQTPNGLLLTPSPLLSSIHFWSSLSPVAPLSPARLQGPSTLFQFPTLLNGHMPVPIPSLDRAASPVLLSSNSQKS", "outline": "as §1"}, "ETV5": {"target": "ETV5 (Homo sapiens, UniProt P41161 1-510)", "sequence (P41161 whole entry)": "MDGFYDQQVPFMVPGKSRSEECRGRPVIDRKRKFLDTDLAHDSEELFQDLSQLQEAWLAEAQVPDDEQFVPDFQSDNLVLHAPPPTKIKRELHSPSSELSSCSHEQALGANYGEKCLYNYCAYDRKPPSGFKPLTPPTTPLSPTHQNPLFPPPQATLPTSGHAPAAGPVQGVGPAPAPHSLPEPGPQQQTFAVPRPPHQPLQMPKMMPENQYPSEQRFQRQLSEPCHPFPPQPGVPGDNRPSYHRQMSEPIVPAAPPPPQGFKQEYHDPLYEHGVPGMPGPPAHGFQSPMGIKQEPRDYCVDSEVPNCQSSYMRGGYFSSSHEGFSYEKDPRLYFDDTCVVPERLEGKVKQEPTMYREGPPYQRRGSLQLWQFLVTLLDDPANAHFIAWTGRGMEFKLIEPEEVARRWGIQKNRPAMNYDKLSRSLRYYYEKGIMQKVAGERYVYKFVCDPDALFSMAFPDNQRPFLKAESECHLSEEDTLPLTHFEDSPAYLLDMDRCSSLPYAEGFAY", "outline": "as §1"}, "SPIC": {"target": "T6, SPIC (Homo sapiens, UniProt Q8N5J4 1-248)", "T6 sequence": "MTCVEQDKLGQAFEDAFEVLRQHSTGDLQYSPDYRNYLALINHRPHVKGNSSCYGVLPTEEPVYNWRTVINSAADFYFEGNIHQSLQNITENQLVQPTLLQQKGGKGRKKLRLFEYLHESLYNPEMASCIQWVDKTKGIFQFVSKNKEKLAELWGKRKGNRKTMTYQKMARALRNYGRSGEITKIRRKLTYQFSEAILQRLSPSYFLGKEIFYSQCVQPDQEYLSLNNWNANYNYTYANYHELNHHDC", "outline": "as §1"}, "ELF4": {"target": "ELF4 (Homo sapiens, UniProt Q99607 1-663)", "sequence (Q99607 whole entry)": "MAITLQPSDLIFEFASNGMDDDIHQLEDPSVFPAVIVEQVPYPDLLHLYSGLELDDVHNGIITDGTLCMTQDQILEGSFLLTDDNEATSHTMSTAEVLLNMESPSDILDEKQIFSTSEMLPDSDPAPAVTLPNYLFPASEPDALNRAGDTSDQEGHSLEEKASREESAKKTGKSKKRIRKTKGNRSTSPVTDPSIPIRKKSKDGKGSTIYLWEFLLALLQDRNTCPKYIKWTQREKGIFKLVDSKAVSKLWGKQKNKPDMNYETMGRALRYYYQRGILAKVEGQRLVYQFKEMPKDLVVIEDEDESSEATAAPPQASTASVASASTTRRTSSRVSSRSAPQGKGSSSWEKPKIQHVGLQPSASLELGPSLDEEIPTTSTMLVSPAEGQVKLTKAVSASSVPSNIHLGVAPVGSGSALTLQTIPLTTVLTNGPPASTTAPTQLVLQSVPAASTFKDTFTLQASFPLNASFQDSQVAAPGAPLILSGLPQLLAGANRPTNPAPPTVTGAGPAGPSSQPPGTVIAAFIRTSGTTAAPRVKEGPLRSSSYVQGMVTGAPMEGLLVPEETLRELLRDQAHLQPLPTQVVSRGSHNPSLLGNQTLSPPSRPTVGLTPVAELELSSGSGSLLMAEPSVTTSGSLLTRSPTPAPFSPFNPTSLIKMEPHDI", "outline": "as §1"}}}
{"sequence": "CACAGC", "values": [{"measurement": "binding signal", "setting": "ELK1", "result": "1.09 fold enrichment (6-mer frequency, TF over GST control)"}, {"measurement": "binding signal", "setting": "GABPA", "result": "1.02 fold enrichment (6-mer frequency, TF over GST control)"}, {"measurement": "binding signal", "setting": "ERG", "result": "1.03 fold enrichment (6-mer frequency, TF over GST control)"}, {"measurement": "binding signal", "setting": "ELF1", "result": "1.11 fold enrichment (6-mer frequency, TF over GST control)"}, {"measurement": "binding signal", "setting": "EHF", "result": "1.02 fold enrichment (6-mer frequency, TF over GST control)"}, {"measurement": "binding signal", "setting": "SPIB", "result": "1.05 fold enrichment (6-mer frequency, TF over GST control)"}, {"measurement": "binding signal", "setting": "ELK3", "result": "1.07 fold enrichment (6-mer frequency, TF over GST control)"}, {"measurement": "binding signal", "setting": "ETV5", "result": "1.01 fold enrichment (6-mer frequency, TF over GST control)"}, {"measurement": "binding signal", "setting": "SPIC", "result": "1.1 fold enrichment (6-mer frequency, TF over GST control)"}, {"measurement": "binding signal", "setting": "ELF4", "result": "1.08 fold enrichment (6-mer frequency, TF over GST control)"}]}
